Measurements taken from PubChem BioAssay (NCATS).
Results filed as inconclusive are left out. Unless noted, calls follow the shape of the dose curve; as a rule, active = well fitted curve in either direction with a large enough effect (not every such curve was filed as active); inconclusive = small, poorly fitted or top-dose-only effect, or another doubt; inactive = flat fitted curve, though single readings scatter.

Experiments:
[1] = AP1 Signaling Pathway (AID 357); details: ME-180 AP-1-bla reporter, EGF-induced, beta-lactamase ratio, 5 h; at 17.2 µM (top of the series) unless noted;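 also: ME-180 reporter cells stimulated with EGF at its EC50 level; % is scaled to controls: 0 for no effect and ±100 for the full control effect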
Outline: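 In this screen, ME-180 cells in Opti-MEM with 0.5% dialyzed FBS received EC50 EGF and compound titrations for 5 h. AP-1 reporter beta-lactamase was detected via CCF4 ratio, giving AC50 for positive and negative modulators.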

[2] = Stat Signaling Pathway (AID 446); details: ME-180 (cervical carcinoma) SIE beta-lactamase reporter, IL-6 stimulated, 5 h; at 17.2 µM (top of the series) unless noted;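 also: ME-180 cervical cancer cells given 40 pM IL-6 alongside compound; SIE-controlled beta-lactamase reporter measured as 460/530 nm FRET emission ratio; % is scaled to controls: 0 for no effect and ±100 for the full control effect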
Outline: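 FRET read-out (405 nm excitation, 460/530 nm emission) of a beta-lactamase reporter under a STAT-inducible element in ME-180 cervical carcinoma cells. Cells with compound receive 40 pM IL-6 for 5 h. Values are normalised to AC90 stimulation and AC90 JAK-inhibitor controls.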

[3] = biological target: Glucocorticoid receptor (Homo sapiens) (UniProt P04150); assay: GR-GFP Redistribution (AID 450;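 active = compounds whose dose series gives a full or clear partial fitted curve of increased nuclear translocation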; also: potency is read from the fitted curve at half-maximal effect)
Sequence of Glucocorticoid receptor (Homo sapiens) (P04150 whole entry, looked up): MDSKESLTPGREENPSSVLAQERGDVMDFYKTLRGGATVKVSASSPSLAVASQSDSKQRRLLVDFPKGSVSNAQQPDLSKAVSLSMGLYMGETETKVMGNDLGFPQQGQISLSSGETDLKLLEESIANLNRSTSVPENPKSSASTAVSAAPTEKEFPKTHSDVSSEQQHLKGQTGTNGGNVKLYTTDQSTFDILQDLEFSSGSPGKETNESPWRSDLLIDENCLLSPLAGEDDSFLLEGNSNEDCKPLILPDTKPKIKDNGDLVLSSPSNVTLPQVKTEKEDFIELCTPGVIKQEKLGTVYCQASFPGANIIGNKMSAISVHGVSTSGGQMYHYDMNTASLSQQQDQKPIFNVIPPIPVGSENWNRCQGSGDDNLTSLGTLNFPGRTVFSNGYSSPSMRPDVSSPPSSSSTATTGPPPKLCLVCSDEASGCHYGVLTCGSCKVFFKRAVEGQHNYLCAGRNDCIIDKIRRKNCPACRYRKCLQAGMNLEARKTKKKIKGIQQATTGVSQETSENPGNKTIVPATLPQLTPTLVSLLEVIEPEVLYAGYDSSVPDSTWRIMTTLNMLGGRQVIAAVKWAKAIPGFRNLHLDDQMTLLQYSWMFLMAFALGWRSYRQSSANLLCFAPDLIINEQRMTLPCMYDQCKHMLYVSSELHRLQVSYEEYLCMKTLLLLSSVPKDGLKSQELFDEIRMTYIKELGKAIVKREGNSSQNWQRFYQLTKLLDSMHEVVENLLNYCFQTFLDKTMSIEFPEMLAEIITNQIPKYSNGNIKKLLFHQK

CCOC(=O)C1=C(CSc2nc(-c3ccncc3)ccc2C#N)OC(N)=C(C#N)C1c1cccnc1 (stereo not given)
inactive: activity change, negative = inhibition [1] 20.1% | activity, negative = inhibition [2] -14.4% | Potency [3] > 20.6 µM

COc1cc(/C=N/O)ccc1OCc1ccc(C(=O)O)cc1
inactive: activity change, negative = inhibition [1] -13.9% | activity, negative = inhibition [2] -11.7% | Potency [3] > 20.6 µM

Cc1c(C)c2cc(Cl)c(O)c(CN3CCCC(C)C3)c2oc1=O (stereo not given)
inactive: activity change, negative = inhibition [1] 14.1% | activity, negative = inhibition [2] -3.87% | Potency [3] > 20.6 µM

CC1(C)Cc2c(sc3nc4n(c(=N)c23)CCCCC4)CO1
inactive: activity change, negative = inhibition [1] 19.2% | activity, negative = inhibition [2] 3.32% | Potency [3] > 20.6 µM

CC(C)COc1ccc(C(=O)OCCN2CCOCC2)c(O)c1
inactive: activity change, negative = inhibition [1] 1.3% | activity, negative = inhibition [2] 0.653% | Potency [3] > 20.6 µM

CCSc1nnc(NC(=O)C(C(F)(F)F)C(F)(F)F)s1
inactive: activity change, negative = inhibition [1] -16.3% | activity, negative = inhibition [2] -21.8% | Potency [3] > 20.6 µM

Oc1c(C=Nc2cccnc2)sc2ccccc12
inactive: activity change, negative = inhibition [1] 8.1% | activity, negative = inhibition [2] -3.68% | Potency [3] > 20.6 µM

C=CCn1c(SCC(=O)OC)nc2sc3c(c2c1=O)CCN(C)C3
inactive: activity change, negative = inhibition [1] -12.5% | activity, negative = inhibition [2] 2.28% | Potency [3] > 20.6 µM

CCCCCCn1c(SCCN2CCOCC2)nc2c1c(=O)[nH]c(=O)n2C
inactive: activity change, negative = inhibition [1] -17.8% | activity, negative = inhibition [2] -0.329% | Potency [3] > 20.6 µM

Cc1ccccc1OCc1nc2ccccc2c(=O)n1NC(=O)c1ccco1
inactive: activity change, negative = inhibition [1] 4.16% | activity, negative = inhibition [2] 1.48% | Potency [3] > 20.6 µM

Cc1ccc2c(c1)[C@@H]1CN(C)CC[C@@H]1N2S(=O)(=O)c1ccc(F)cc1
inactive: activity change, negative = inhibition [1] 12.8% | activity, negative = inhibition [2] 5.84% | Potency [3] > 20.6 µM

CCOC(=O)c1[nH]c2ccc(F)cc2c1NC(=O)CCN1CCSCC1
inactive: activity change, negative = inhibition [1] 0.77% | activity, negative = inhibition [2] 0.475% | Potency [3] > 20.6 µM

NC(Cc1ccc(Oc2ccc(O)cc2)cc1)C(=O)O (stereo not given)
inactive: activity change, negative = inhibition [1] -2.36% | activity, negative = inhibition [2] -1.48% | Potency [3] > 20.6 µM

CCOC(=O)c1c(NC(=O)CCN2CCOCC2)sc2c1CC(C)(C)OC2
inactive: activity change, negative = inhibition [1] -21.7% | activity, negative = inhibition [2] -5.77% | Potency [3] > 20.6 µM

CCCCNC1=C(Br)C(=O)CC(C)(C)C1
inactive: activity change, negative = inhibition [1] 4.07% | activity, negative = inhibition [2] -6.99% | Potency [3] > 20.6 µM

Cc1nn2cnc3sc4c(c3c2nc1=O)CCCC4
inactive: activity change, negative = inhibition [1] 10.1% | activity, negative = inhibition [2] -8.12% | Potency [3] > 20.6 µM

CCn1c(SCC(=O)N2CCOCC2)nc2sc3c(c2c1=O)CCCC3
inactive: activity change, negative = inhibition [1] -8.7% | activity, negative = inhibition [2] -6.44% | Potency [3] > 20.6 µM

COc1ccc2c(c1OC)C(=O)N1c3ccccc3C(=O)N(c3ccccc3)C21 (stereo not given)
inactive: activity change, negative = inhibition [1] -9.35% | activity, negative = inhibition [2] 0.163% | Potency [3] > 20.6 µM

N#Cc1nc(COc2ccccc2Cl)oc1NCc1ccc(F)cc1
inactive: activity change, negative = inhibition [1] -5.24% | activity, negative = inhibition [2] -20.3% | Potency [3] > 20.6 µM

CCCOc1cccc(CN2CCCCC2c2cccnc2)c1 (stereo not given)
inactive: activity change, negative = inhibition [1] 0.284% | activity, negative = inhibition [2] 0.49% | Potency [3] > 20.6 µM

Cc1cccc(NC(=O)c2c(C)cc(=O)oc2C)n1
inactive: activity change, negative = inhibition [1] -0.882% | activity, negative = inhibition [2] 4.29% | Potency [3] > 20.6 µM

N#Cc1cc(Oc2cccc3cccnc23)c(-n2nnc3ccccc32)cc1C#N
inactive: activity change, negative = inhibition [1] 11.4% | activity, negative = inhibition [2] 11.7% | Potency [3] > 20.6 µM

O=C(NCc1cccnc1)/C(=N\O)c1ccccc1
inactive: activity change, negative = inhibition [1] -8.53% | activity, negative = inhibition [2] 0.749% | Potency [3] > 20.6 µM

COc1ccc(-c2nc3c(Br)c(N)c(Br)cc3o2)cc1
inactive: activity change, negative = inhibition [1] 4.22% | activity, negative = inhibition [2] 8.24% | Potency [3] > 20.6 µM

N#Cc1nc(COc2ccc(Cl)cc2)oc1N1CCN(Cc2ccccc2)CC1
inactive: activity change, negative = inhibition [1] -16.3% | activity, negative = inhibition [2] 4.41% | Potency [3] > 20.6 µM

Cc1ccc(-c2ccc(/C=N/c3ncn[nH]3)o2)cc1Cl
inactive: activity change, negative = inhibition [1] 1.81% | activity, negative = inhibition [2] -7.79% | Potency [3] > 20.6 µM

CCOC(=O)c1nc2nc(C)c(Cl)c(=O)n2[nH]1
inactive: activity change, negative = inhibition [1] -6.21% | activity, negative = inhibition [2] 5.64% | Potency [3] > 20.6 µM

Cc1cc(N2C(=O)C(=O)/C(=C(/O)c3ccccc3)C2c2cccc(Br)c2)no1 (stereo not given)
inactive: activity change, negative = inhibition [1] -11.1% | activity, negative = inhibition [2] -23.1% | Potency [3] > 20.6 µM

COC(=O)CSC1=C(C#N)C(=O)NC2(CCCCC2)S1
inactive: activity change, negative = inhibition [1] 1.61% | activity, negative = inhibition [2] 3.53% | Potency [3] > 20.6 µM

Nc1c(C(=O)NCC2CCCO2)c2nc3ccccc3nc2n1/N=C/c1ccncc1 (stereo not given)
inactive: activity change, negative = inhibition [1] -7.06% | activity, negative = inhibition [2] -9.64% | Potency [3] > 20.6 µM
